Source: PubChem (Sanford-Burnham Center for Chemical Genomics)
Sampled rows, rich in hits. Any-hit rate of the full collection: about 2.1%.
eIF4H FP inh = inhibitors of RNA binding by human eIF4H | eIF4H fluorescence polarization binding assay | inhibition, % at 35 µM | hit rate 0.94% among 290,000;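 note: calls also rest on retests at 20 µM and on dose response follow-up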
PABP1 MLLE inh = blocks PAM2 peptide binding to the PABP1 MLLE domain; AID 588489; hit rate 0.36% among 360,000; GST-MLLE / FITC-PAM2 fluorescence polarization; inhibition, % at 20 µM; in the data active = inhibition above about 35%, passing the limit was not always enough;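 note: plate controls were DMSO wells with GST-MLLE for no effect and wells lacking GST-MLLE protein for full effect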
CendR NRP1 mod = modulators of CendR peptide binding to human neuropilin-1; FAM-RPARPAR peptide binding to NRP-1, fluorescence polarization; inhibition, % at 25 µM; hit rate 0.85% among 360,000; AID 602438;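 active = inhibition or corrected inhibition above about 18%, plus a signal ratio from 0.5 to 1.5, limit read from the data, passing the limit was not always enough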
Target sequence (O14786 whole entry, looked up): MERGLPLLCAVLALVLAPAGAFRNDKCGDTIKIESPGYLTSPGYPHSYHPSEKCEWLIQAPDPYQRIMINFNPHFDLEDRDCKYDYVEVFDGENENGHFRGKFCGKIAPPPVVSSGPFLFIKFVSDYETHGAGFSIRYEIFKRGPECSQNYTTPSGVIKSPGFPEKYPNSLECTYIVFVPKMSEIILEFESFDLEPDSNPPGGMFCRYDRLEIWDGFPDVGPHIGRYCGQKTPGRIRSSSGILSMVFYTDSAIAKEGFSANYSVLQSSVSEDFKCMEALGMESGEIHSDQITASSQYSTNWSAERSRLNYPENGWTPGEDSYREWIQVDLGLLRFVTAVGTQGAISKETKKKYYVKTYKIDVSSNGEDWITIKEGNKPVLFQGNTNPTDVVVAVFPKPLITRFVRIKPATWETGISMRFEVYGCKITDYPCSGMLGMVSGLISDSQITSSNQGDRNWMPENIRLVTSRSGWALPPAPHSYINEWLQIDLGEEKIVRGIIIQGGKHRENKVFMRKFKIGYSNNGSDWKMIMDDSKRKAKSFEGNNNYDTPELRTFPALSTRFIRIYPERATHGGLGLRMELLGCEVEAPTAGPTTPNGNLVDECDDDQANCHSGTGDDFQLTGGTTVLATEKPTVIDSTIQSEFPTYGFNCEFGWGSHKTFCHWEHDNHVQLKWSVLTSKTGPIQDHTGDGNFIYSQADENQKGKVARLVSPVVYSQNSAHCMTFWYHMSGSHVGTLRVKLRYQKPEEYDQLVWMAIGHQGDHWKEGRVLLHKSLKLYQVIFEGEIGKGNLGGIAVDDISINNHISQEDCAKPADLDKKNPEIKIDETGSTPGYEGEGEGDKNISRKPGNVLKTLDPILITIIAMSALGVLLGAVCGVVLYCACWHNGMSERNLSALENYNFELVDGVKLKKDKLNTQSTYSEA
PABP polyA inh = blocks human PABP binding to poly(A) RNA | P11940 | fluorescence polarization | inhibition, % at 35 µM | hit rate 1% among 290,000 | AID 2014;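 note: calls also rest on retests at 20 µM and on dose response follow-up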
* hit, by the source's call; ? = inconclusive; nt = no result shown; + = active, no number. Unless noted, the rule behind the calls is not given here.

SMILES	eIF4H FP inh	PABP1 MLLE inh	CendR NRP1 mod	PABP polyA inh
COc1ccc(C(=O)n2nc(C)cc2C)cc1Br	-4	12	5	-1
Cc1[nH]c(C)c(S(=O)(=O)NCc2ccc(F)cc2)c1C(=O)N1CCCCC1	-8	-2	-4	-1
O=C(c1ccc(Cn2c(=O)[nH]c3ccccc3c2=O)cc1)N1CCN(c2ccc(Cl)cc2)CC1	6	-13	25*	-4
COc1ccc(C(=O)N2CCCC(C)(C(=O)NS(=O)(=O)C3CC3)C2)cc1 (stereo unspecified)	nt	-4	-2	nt
COc1cc(/C=C2\CCc3c2nc2ccccc2c3C(=O)O)cc(OC)c1OC	87*	2	9	66*
CC(C)CC(OC(=O)c1ccc(Cl)nc1)C(=O)NC1CCCC1 (stereo unspecified)	4	7	6	8
CCOC(=O)C1=C(C(=O)OCC)N(CC2CCCCC2)CCC1=O	nt	-6	-10	nt
COc1ccc(/C=N/Nc2nc(C)c([N+](=O)[O-])c(N(C)c3ccccc3)n2)cc1OC	-8	-3	28*	-3
CC(C)N1CCc2c(sc(NC(=O)c3ccc(S(=O)(=O)N4CCOCC4)cc3)c2C#N)C1	78*	-58	-143	88*
Cc1ccc(-n2c(C)cc(=O)cc2C)c(C)c1	-12	5	3	-4
C=C(C)CN(CC)c1nc(N)c2c(N)nc3c(c2c1C#N)CC(=O)N3C12CC3CC(CC(C3)C1)C2	76*	-14	-18	62*
O=C(COc1cc2oc(=O)cc(-c3ccccc3)c2cc1Cl)NCc1ccccn1	0	-3	4	0
CCOc1cc(C2C3=C(CCCC3=O)OC3=C2C(=O)CCC3)cc([N+](=O)[O-])c1O	0	0	26*	-2
CCOC(=O)Cn1c(=NC(=O)c2ccc([N+](=O)[O-])s2)sc2ccccc21	7	-39	56*	0
CCc1c(C)nc2ncnn2c1N1CCCC(C(=O)NCc2ccc3c(c2)OCO3)C1 (stereo unspecified)	-6	-1	-4	6
O=C(NCc1ccccc1)c1cc[n+](Cc2ccccc2)cc1	-3	-11	-5	-10
CN1C(=O)/C(=C2/C=CC=CN2C)OC1=S	-8	40*	-12	-3
COc1ccccc1CNC(=O)C1CC(c2ccccc2[N+](=O)[O-])=NO1 (stereo unspecified)	54	14	-2	+
O=C(NCC(=O)N1CCN(c2ccccc2)CC1)c1ccco1	-3	-15	27*	12
CCCc1c(-c2ccc(Cl)cc2)ncn1Cc1cccc(-c2ccccc2)c1	nt	nt	12	nt
CC(=Nc1ccccc1)C1=C(O)C(Cc2cccc(F)c2)NC1=O (stereo unspecified)	nt	-4	-6	nt
Cc1cc(C(=O)COC(=O)Cn2c(C(F)(F)F)nc3ccccc32)c(C)n1Cc1ccco1	5	-5	20*	6
O=C1OC(c2ccc3c(c2)OCO3)=N/C1=C\c1ccc(C(=O)O)cc1	55*	0	-74	-1
CCOc1ccc(-c2ccc(/C=C3/C(=N)N4C(C)=CSC4=NC3=O)o2)c([N+](=O)[O-])c1	80*	-10	-18	5.9*
O=C(/C=C/c1ccco1)OCn1nnc2ccccc2c1=O	68*	5	-3	4.6*
SMILES	eIF4H FP inh	PABP1 MLLE inh	CendR NRP1 mod	PABP polyA inh
Cc1cc2cc(CNC(=O)CCC(=O)O)ccc2n1C	3	17	4	2
CCCN1C(=O)c2ccccc2NC1c1ccc(Cl)c(Cl)c1 (stereo unspecified)	-8	-4	8	7
O=C(CN1CCOCC1)N1CCOCC1	nt	1	0	nt
O=C(N/N=C/c1cc(Cl)cc(Cl)c1O)c1ccncc1	?	142	140	?
CCCCN1CC(O)=C(c2nc3ccccc3[nH]2)C1=N	6	5	22*	2
CCc1nnc(NC(=O)CCC(=O)N2CCN(CCOc3ccc(C)cc3)CC2)s1	50*	3	-4	-6
O=C(CCSc1ccccc1)NC1CCCCCC1	10	-4	17	93*
CC(=O)Nc1cc(-c2cccc(F)c2)cn2c(-c3ccc(F)c(Cl)c3)cnc12	nt	-11	-14	nt
c1csc(Cc2nn3c(-c4n[nH]c5c4CCC5)nnc3s2)c1	56	-127	7	15*
Fc1ccc(C[n+]2csc3ccccc32)cc1	-12	42*	-5	-14
CC1(OC(=O)C2CCCC2)C(=O)C=C2C=C3CCCCN3C=C2C1=O (stereo unspecified)	?	18	32*	?
OCC1(CCc2ccccc2)CCCN(CCCc2ccccc2)C1 (stereo unspecified)	-5	-9	-9	4
